The record followed here is PubChem BioAssay AID1259374 (The Scripps Research Institute Molecular Screening Center, 2018).

Several values for one entry are separate records, joined by “and”; a condition that tells them apart may be missing. Equal values may be shown once. Among all 650,000 compounds or so, about 5,900 (0.91%) were called active. No stated cut-off is given here; in the data, active means inhibition above about 50%; inactive means the rest. What follows is part of a selection rich in actives, with near analogues and random picks from the rest. More than one record can exist for a structure, and the calls need not agree.

The target of this experiment is Microphthalmia-associated transcription factor (Homo sapiens) (UniProt O75030). In words: MITF inhibitors, primary screen, biochemical, AlphaScreen, human (AID 1259374).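 Further: 0% = vehicle wells with protein.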 The settings on record: AlphaScreen MITF homodimerization, bead proximity signal; at 2.6 µM; stronger effect = higher value. Background: Bead proximity is the source of the signal in Alpha formats.
Chain of Microphthalmia-associated transcription factor (Homo sapiens) (O75030 whole entry, looked up): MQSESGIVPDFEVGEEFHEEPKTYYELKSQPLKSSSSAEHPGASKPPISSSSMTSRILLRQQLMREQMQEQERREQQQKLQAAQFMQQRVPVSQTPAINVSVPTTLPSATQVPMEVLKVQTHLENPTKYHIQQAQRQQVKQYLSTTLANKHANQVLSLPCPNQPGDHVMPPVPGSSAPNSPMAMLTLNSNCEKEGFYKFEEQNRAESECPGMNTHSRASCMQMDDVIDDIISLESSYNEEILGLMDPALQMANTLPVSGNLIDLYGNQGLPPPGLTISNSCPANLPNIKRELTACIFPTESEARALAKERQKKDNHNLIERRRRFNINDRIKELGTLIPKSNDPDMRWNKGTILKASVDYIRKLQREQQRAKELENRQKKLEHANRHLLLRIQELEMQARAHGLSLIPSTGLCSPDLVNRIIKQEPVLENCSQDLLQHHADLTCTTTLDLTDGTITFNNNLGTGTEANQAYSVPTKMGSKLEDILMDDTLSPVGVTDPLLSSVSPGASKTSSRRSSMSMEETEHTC
As usually defined, the inhibition is the drop in the measured response relative to a control, in per cent. In the case of `CC1CCN(C(=O)CSc2nc3c(c(=O)n2CCc2ccccc2)SCC3)CC1`, the inhibition was -10.8% (inactive).

As to `O=C(Cc1ccc(F)cc1)Nc1cnn(-c2cccc(C(=O)Nc3ccc(N4CCOCC4)cc3)c2)c1`, the inhibition is -19.1% (inactive).

Turning to `CNCC(O)c1ccc(O)c(O)c1` (stereo not drawn), the inhibition was 83.8% (active) and -4.84% (inactive) and -7.17% (inactive).

Take `COc1ccc(-c2nc3n(c2NC(C)(C)C)CCNC3)cc1`: the inhibition was 0.05% (inactive).

For the compound `Clc1ccc(-c2csc(Nc3cccc4ccccc34)n2)cc1Cl`, the inhibition was 0.76% (inactive).

In the case of `Cc1ccc(-c2noc(CN(C(C)C)S(=O)(=O)c3ccc(F)cc3)n2)cc1`, the inhibition is -1.65% (inactive).

`O=C(NC1CCCCCC1)C1CCN(S(=O)(=O)c2cccc3nsnc23)CC1`: the inhibition is -4.57% (inactive).

`Cc1cc(NC(=O)Cc2ccccc2)n(-c2nc(C)c(C)c(=O)[nH]2)n1`: the inhibition was 24.5% (inactive).

For the compound `CN(C)CCCNC(=O)C(=O)Nc1ccccc1F`, the inhibition was -6.25% (inactive).

Take `CC1=C(C#N)C(=O)NC(=O)/C1=C/c1ccc(-c2ccc(Cl)cc2Cl)o1`: the inhibition is 13.9% (inactive).

Turning to `COC(=O)c1sc2ccccc2c1NC(=O)c1ccc2c(c1)OCCO2`, the inhibition was 4.39% (inactive).

As for `O=C(CCc1nnc(-c2ccccc2)o1)NC1(c2ccccc2)CC1`, the inhibition was -2.49% (inactive).

Regarding `N#CC1=C(N)N(c2sc3c(c2C#N)CCCC3)C2=C(C(=O)CCC2)C1c1ccc(Br)s1` (stereo not drawn), the inhibition was 13.4% (inactive).

As to `COc1ccccc1CN1CCN(S(=O)(=O)c2ccc([N+](=O)[O-])cc2)CC1`, the inhibition is 39.9% (inactive).

As for `O=C(c1ccccc1F)N1CCN(C2CCCC2)CC1`, the inhibition is 29.8% (inactive).

Consider `Cc1ccn2cc(-c3ccc(NS(=O)(=O)c4ccc(I)cc4)cc3)nc2n1`, for which the inhibition was -8% (inactive).

As for `CCCCCc1ccc(-c2ccc(C(=O)Oc3ccc(-c4ccccc4)cc3)cc2)nc1`, the inhibition was 3.19% (inactive).

As for `COc1cc(C(=O)N2CCCC2)c([N+](=O)[O-])cc1OC`, the inhibition was 9.4% (inactive).

On to `COc1ccc(Br)cc1CN1CCN(CCOCCO)CC1`, for which the inhibition is 66.6% (active).

Take `COc1ccc(Br)cc1CN1CCN(C(=O)c2cccnc2)CC1`: the inhibition is 88.2% (active).

As for `Cc1ccc(S(=O)(=O)N(CCC(=O)NCC2CCCO2)Cc2c(Cl)cccc2Cl)cc1` (stereo not drawn), the inhibition was -0.49% (inactive).

Consider `CCN1CCN(Cc2c(O)ccc3cc(-c4ccccc4)c(=O)oc23)CC1`, for which the inhibition is 2.19% (inactive).

For `CCN1C(=O)C(C)(C)COc2ccc(NC(=O)COc3ccc4ccccc4c3)cc21`, the inhibition was 8.12% (inactive).

For the compound `CCCCCCC1CCC(C(=O)Oc2ccc(C(=O)OCC)cc2)CC1` (stereo not drawn), the inhibition was 7.45% (inactive).

Take `CN1CCN(c2ncnc3c2cnn3-c2ccc(Cl)c(Cl)c2)CC1`: the inhibition is 10.1% (inactive).

`COc1cccc2c1OC1(CCN(C(=O)Cc3cccs3)CC1)OC2`: the inhibition was 0.59% (inactive).

As to `CC1CN(CCOc2ccc(Cl)c3ccccc23)CC(C)O1` (stereo not drawn), the inhibition was 27.1% (inactive).

In the case of `O=C(Nc1ccc(N2CCC(NCc3ccc4c(c3)OCO4)CC2)cc1)C1CCCC1`, the inhibition is -10.3% (inactive).

With `Cc1ccccc1CN1CCC(N2CCCCC2)CC1`, the inhibition was 32.6% (inactive).

In the case of `Cc1cc2nc(N3CCCN(Cc4cccnc4)CC3)nc(C)c2cc1C`, the inhibition was 6.51% (inactive).

As for `COc1cc(CNCc2ccc3c(c2)OCO3)c([N+](=O)[O-])cc1OC`, the inhibition is 6.83% (inactive).

With `Cc1ccc(OCCCCNCCN2CCOCC2)c(Br)c1`, the inhibition is 65.7% (active).

As to `O=c1[nH]nc(SCc2ccc(Cl)cc2)c(=O)[nH]1`, the inhibition was 4.19% (inactive).

In the case of `CCN1CCN(CC(=O)c2cc(OC)c(OC)c(OC)c2)CC1`, the inhibition was 6.5% (inactive).

For the compound `Nc1nc(NCCO)cc(Nc2ccc(C(F)(F)F)cc2)n1`, the inhibition is -1.49% (inactive).

Regarding `Cn1c(=NC(=O)COc2ccccc2)sc2cc(S(C)(=O)=O)ccc21`, the inhibition is 52.2% (active).

In the case of `CCN(CC)CCN(CC)Cc1c(F)cccc1F`, the inhibition is 6.2% (inactive).

For `C=CCNCCOCCOc1cc(C)ccc1C(C)(C)C`, the inhibition is 65.6% (active).

Take `CCCNCc1nc(-c2ccc(OC)c(OC)c2)no1`: the inhibition was 11.7% (inactive).

As for `Cc1nc2sc3c(c2c(=O)n1/N=C/c1ccccc1[N+](=O)[O-])CCCC3`, the inhibition was -7.66% (inactive).

In the case of `COc1cc(C(=O)/C(=C/c2ccccc2F)c2nc3ccccc3o2)cc(OC)c1OC`, the inhibition was 5.52% (inactive).

With `O=C(COc1ccc(Cl)cc1Cl)Nc1ccc(Br)cn1`, the inhibition was 9.36% (inactive).

Consider `COc1cc(CN2CCN(CCO)CC2)c([N+](=O)[O-])cc1OC`, for which the inhibition was 13.5% (inactive).

Turning to `Fc1cccc(CN2CCN(C3CCC(c4ccccc4)CC3)CC2)c1` (stereo not drawn), the inhibition was 54.9% (active).

Turning to `COc1ccc(CN2CCN(Cc3cccc(Br)c3)CC2)c(OC)c1`, the inhibition is 72.2% (active).

Consider `CCOc1cc(CN2CCC(C(=O)NCCc3ccccc3)CC2)ccc1O`, for which the inhibition was -1.67% (inactive).

Regarding `O=C(NCCc1ccc(O)cc1)C1CCN(c2ccc(Nc3ccc4ncccc4c3)nn2)CC1`, the inhibition was 14.1% (inactive).

As for `O=C(CSc1ncnc2ccccc12)Nc1nc2ccccc2s1`, the inhibition is 4.66% (inactive).

`O=C(c1cccc(Cl)c1)N1CCN(Cc2cccnc2)CC1`: the inhibition was 59.4% (active).

Take `CN1CC(CO)O/C1=C(C#N)\C=C1\Nc2ccccc2C1=O` (stereo not drawn): the inhibition was 21.7% (inactive).

`COc1ccc(CCNC(=S)NCCCn2ccnc2)cc1`: the inhibition is 8.73% (inactive).

Take `COc1cccc(CN2CCN(C/C=C/c3ccccc3)CC2)c1OC`: the inhibition is 63.1% (active).

On to `CC1SC2(CCCCC2)N(c2ccc(F)cc2)C1=O` (stereo not drawn), for which the inhibition is -0.68% (inactive).

For `Cc1cc(NC(=O)Cn2cnc3c2c(=O)n(C)c(=O)n3C)no1`, the inhibition is 18% (inactive).

In the case of `COc1cccc(OC)c1C(=O)NNC(=O)c1cccc(C)c1O`, the inhibition was -15.2% (inactive).

In the case of `O=C1CCc2ccc(OCc3ccccc3F)cc21`, the inhibition is 12.2% (inactive).

Regarding `CCN1CCN(CC(O)COc2cccc(C(=O)OC)c2)CC1` (stereo not drawn), the inhibition was 53.1% (active).

On to `COc1ccc(S(=O)(=O)N2CCN(Cc3ccccc3Cl)CC2)cc1`, for which the inhibition is 8.12% (inactive).

Turning to `C=CCN(CC=C)CCCOc1ccc([N+](=O)[O-])c(C)c1`, the inhibition was 22.8% (inactive).

With `CC(=O)c1ccc(N2CN=C3SCC(=O)N3C2)cc1`, the inhibition is 9.73% (inactive).

As to `NS(=O)(=O)c1cccc(NC(=O)COc2ncnc3sc(-c4ccccc4)cc23)c1`, the inhibition was 51.8% (active).

In the case of `Cc1nnc(SCC(=O)Nc2ccc(Cc3ccc(NC(=O)CSc4nnc(C)s4)c(C(=O)O)c3)cc2C(=O)O)s1`, the inhibition was 10.6% (inactive).

Take `COc1cccc(C(=O)NCCSc2ncc(-c3ccc(C)cc3)[nH]2)c1`: the inhibition is 8.31% (inactive).

Turning to `CN(C)c1cccc(Nc2nccn3c(-c4cccc(Cl)c4)cnc23)c1`, the inhibition was -23.8% (inactive).

With `COc1cc2nc(-c3cccc(C(C)=O)c3)nc(N)c2cc1OC`, the inhibition was 60.9% (active).

Regarding `Cc1ccc(C2SCC(=O)N2c2ccc(C)cc2)cc1` (stereo not drawn), the inhibition was 7.57% (inactive).

As for `O=S(=O)(c1ccc(F)cc1)N1CCN(Cc2ccccc2C(F)(F)F)CC1`, the inhibition was 59.6% (active).

On to `Cc1nc(CSc2ccc(-c3ccco3)nn2)cs1`, for which the inhibition was 5.98% (inactive).

`COc1ccc(S(=O)(=O)N2CCN(CCNC(=O)c3ccc(-c4ccccc4)cc3)CC2)cc1`: the inhibition is 8.93% (inactive).

For the compound `Cc1cccc(OCCOCCN2CCC(C)CC2)c1C`, the inhibition was 24.9% (inactive).

For the compound `Cc1ccc(-c2n[nH]c(CNC(=O)c3cnccn3)n2)cc1`, the inhibition is 1.68% (inactive).

Take `O=C(CSc1nn2c(=O)c3ccccc3nc2s1)c1ccccc1`: the inhibition is 8.41% (inactive).

As to `O=C(CN1CCSCC1)N/N=C/c1ccc(F)cc1`, the inhibition was 47% (inactive).

As for `O=C(CNCc1ccc(F)cc1)Nc1ccc(N2CCCC2)cc1`, the inhibition is 53.1% (active).

Regarding `O=CN1CCN(Cc2ccccc2Cl)CC1`, the inhibition is 3.26% (inactive).

As for `CSc1cccc(NC(=O)C2C3C=CC4(O3)C2C(=O)N(CCCN2CCCC(C)C2)C4C(=O)NC2CCCCC2)c1` (stereo not drawn), the inhibition is 1.08% (inactive).

With `CNC(=O)NC(=O)CSc1ncnc2sc(-c3ccccc3)cc12`, the inhibition is 9.51% (inactive).

Take `O=C1NC(c2c(F)cccc2Cl)C(C(=O)c2cccs2)C(O)(C(F)(F)F)N1` (stereo not drawn): the inhibition is -3.71% (inactive).

Consider `O=C1N[C@H](CO)C(=O)N2CCN(Cc3cccc(F)c3)C[C@H]12`, for which the inhibition was 10.2% (inactive).

Take `CCCCCCOC(=O)c1cc(C(=O)OCCCCCC)c(C)nc1C`: the inhibition was 55.6% (active).

`C=CCC1(CC=C)CCCN1C(=O)CC1C(=O)NCCN1Cc1ccccc1C` (stereo not drawn): the inhibition was 5.18% (inactive).

Take `COc1ccc(OCCn2ccnc2C)cc1`: the inhibition is 57.2% (active).

`Cc1ccc(OCCN2CCNCC2)c(Cl)c1`: the inhibition is 36.1% (inactive).

For `CN(C)/N=C/C=C1\CCC/C(=C\C=N\N(C)C)C1=O`, the inhibition was 17.4% (inactive).

With `CCOC(=O)N1CCC(N(CCN(C)C)C(=S)Nc2cccc(F)c2)CC1`, the inhibition is -2.5% (inactive).

Turning to `COc1cc(CN2CCN(c3nccn3C)CC2)cc(OC)c1`, the inhibition is 8.7% (inactive).

Consider `CCN(Cc1ccccc1)Cc1cc(OC)c(OC)c(OC)c1`, for which the inhibition is 5.59% (inactive).

Take `COC(=O)c1sc(NC(=O)c2cccc(OC)c2OC)c(C#N)c1C`: the inhibition was 15.6% (inactive).

As for `c1cncc(CCNc2ccc3ncc(-c4cccc5ccccc45)n3n2)c1`, the inhibition was -3.61% (inactive).

On to `O=C(Nc1ccc(Cl)c(Cl)c1)C1C2C=CC3(O2)C1C(=O)N(Cc1cccs1)C3C(=O)NC1CCCCC1` (stereo not drawn), for which the inhibition is 6.14% (inactive).

Take `O=S(=O)(Oc1cccc2cccnc12)N1CCOCC1`: the inhibition was -0.47% (inactive).

For `CCN(CC)S(=O)(=O)c1ccc(-c2csc(N3N=C(c4cccc([N+](=O)[O-])c4)CC3c3ccc(F)cc3)n2)cc1` (stereo not drawn), the inhibition was 3.98% (inactive).

Turning to `Cc1nc2c(ccc3nc(NC(=O)c4ccc([N+](=O)[O-])o4)sc32)s1`, the inhibition is -9.59% (inactive).
